Data published in the supplement of paper PMC11732987, “Enantioselective OTUD7B fragment discovery through chemoproteomics screening and high-throughput optimisation” (Communications Chemistry, 2025).

Legend:
Assay in all cases: log2 ratio of Biotin-Ahx-Ub-VS probe labelling (fragment/DMSO); higher = less target engagement (more negative = stronger competition), active = hit call of the paper (q ≤ 0.05, log2 ratio ≤ -1)
Details in all cases: compound concentration: 200 uM; treatment time: 3 h
UniProt O00507 = target: UniProt O00507
Procedure, shortened: (§1)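 In triplicate, 495 µg of HEK293T lysate per sample was incubated with fragment at 200 µM or vehicle for 3 h. Biotin-Ahx-Ub-VS was then added to 0.5 µM final for 1 h, and labelled DUBs were captured with NeutrAvidin, digested with LysC and trypsin, and measured by diaPASEF LC-MS/MS. Data are average log2 fragment/vehicle ratios by unpaired t-test from global-median-normalised Spectronaut label-free quantities, restricted to proteins with ≥2 unique peptides.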

UniProt P51784 = target: UniProt P51784
Procedure, shortened: as §1

UniProt Q5T2D3 = target: T1, UniProt Q5T2D3
T1 sequence (whole entry): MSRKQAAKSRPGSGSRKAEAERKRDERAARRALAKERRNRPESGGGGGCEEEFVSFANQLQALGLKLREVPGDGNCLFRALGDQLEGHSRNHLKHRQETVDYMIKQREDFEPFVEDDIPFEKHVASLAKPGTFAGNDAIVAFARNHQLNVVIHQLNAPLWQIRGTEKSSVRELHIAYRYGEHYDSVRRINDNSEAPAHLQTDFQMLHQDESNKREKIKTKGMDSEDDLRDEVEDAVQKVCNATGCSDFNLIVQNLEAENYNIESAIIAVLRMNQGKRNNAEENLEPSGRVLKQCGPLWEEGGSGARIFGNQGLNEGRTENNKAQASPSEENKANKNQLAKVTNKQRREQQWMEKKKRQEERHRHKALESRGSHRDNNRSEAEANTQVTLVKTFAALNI
Procedure, shortened: as §1

UniProt Q8TE49 = target: T2, UniProt Q8TE49
T2 sequence (whole entry): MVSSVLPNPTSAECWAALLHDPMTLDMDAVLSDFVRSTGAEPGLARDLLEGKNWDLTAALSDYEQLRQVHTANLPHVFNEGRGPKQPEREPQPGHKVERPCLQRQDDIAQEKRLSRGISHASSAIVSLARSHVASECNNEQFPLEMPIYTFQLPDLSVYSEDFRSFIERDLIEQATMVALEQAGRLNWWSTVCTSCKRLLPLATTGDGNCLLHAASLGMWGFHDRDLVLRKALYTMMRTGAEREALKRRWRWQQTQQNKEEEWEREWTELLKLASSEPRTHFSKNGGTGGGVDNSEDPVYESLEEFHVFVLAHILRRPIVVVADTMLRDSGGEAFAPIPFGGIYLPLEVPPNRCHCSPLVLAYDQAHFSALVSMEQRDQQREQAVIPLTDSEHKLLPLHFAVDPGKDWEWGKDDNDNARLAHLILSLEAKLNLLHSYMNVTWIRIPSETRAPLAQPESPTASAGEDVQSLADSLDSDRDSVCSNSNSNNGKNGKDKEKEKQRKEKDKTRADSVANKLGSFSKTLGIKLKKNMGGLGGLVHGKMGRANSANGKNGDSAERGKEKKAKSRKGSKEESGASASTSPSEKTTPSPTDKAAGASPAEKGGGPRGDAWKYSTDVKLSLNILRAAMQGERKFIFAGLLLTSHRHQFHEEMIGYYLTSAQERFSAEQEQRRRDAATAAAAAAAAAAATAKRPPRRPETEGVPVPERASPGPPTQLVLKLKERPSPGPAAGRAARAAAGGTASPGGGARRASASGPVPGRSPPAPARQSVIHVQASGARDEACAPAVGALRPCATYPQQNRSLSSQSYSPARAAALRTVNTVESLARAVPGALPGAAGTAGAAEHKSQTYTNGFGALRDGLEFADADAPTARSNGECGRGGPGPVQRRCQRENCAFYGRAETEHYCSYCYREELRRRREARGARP
Procedure, shortened: as §1

UniProt Q9P2H5 = target: T3, UniProt Q9P2H5
T3 sequence (whole entry): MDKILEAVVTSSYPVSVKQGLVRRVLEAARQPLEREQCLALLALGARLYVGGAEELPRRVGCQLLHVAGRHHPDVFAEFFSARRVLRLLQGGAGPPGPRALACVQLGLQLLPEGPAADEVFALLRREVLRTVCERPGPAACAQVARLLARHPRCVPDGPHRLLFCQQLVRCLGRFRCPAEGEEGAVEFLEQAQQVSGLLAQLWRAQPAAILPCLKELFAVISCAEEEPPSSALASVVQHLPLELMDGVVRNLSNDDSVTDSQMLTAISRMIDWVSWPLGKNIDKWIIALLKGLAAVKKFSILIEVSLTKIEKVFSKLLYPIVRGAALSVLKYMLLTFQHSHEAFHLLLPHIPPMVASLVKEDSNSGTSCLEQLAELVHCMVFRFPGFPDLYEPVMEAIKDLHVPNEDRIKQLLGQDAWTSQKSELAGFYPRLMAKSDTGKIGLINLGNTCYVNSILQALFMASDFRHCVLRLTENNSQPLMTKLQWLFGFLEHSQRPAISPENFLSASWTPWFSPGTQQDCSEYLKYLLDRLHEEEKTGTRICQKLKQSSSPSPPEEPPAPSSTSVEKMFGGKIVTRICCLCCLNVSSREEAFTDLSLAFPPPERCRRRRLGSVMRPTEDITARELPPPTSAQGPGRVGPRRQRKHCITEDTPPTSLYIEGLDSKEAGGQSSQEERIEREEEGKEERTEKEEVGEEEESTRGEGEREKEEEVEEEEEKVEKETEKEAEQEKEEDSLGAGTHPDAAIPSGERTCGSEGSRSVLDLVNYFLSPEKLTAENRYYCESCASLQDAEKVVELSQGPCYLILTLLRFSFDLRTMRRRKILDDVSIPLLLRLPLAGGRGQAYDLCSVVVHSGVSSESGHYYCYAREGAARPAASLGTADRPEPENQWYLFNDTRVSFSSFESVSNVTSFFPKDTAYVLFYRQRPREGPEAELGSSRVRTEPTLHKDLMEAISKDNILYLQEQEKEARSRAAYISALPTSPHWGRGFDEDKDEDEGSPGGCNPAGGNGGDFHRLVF
Procedure, shortened: as §1

UniProt Q9UGI0 = target: T4, UniProt Q9UGI0
T4 sequence (whole entry): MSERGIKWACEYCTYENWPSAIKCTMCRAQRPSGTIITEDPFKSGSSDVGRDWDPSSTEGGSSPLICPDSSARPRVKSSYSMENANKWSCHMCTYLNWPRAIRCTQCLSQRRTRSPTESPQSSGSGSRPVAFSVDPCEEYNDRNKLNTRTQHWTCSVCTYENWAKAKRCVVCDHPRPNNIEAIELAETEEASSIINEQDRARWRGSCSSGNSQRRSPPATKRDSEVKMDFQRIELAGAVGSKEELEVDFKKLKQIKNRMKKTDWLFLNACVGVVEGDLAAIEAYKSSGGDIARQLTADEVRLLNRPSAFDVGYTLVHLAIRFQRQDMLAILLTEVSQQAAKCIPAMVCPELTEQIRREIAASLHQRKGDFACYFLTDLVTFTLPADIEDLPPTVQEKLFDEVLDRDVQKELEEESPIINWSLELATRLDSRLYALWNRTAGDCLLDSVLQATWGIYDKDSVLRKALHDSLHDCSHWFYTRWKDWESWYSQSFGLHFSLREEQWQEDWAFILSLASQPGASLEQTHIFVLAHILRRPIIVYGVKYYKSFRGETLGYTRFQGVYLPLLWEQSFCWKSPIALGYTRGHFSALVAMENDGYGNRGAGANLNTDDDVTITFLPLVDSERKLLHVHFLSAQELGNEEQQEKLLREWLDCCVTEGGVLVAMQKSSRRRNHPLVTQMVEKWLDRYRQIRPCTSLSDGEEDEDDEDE
Procedure, shortened: as §1

YOD1 = target: T5, YOD1 (UniProt Q5VVQ6)
T5 sequence (whole entry): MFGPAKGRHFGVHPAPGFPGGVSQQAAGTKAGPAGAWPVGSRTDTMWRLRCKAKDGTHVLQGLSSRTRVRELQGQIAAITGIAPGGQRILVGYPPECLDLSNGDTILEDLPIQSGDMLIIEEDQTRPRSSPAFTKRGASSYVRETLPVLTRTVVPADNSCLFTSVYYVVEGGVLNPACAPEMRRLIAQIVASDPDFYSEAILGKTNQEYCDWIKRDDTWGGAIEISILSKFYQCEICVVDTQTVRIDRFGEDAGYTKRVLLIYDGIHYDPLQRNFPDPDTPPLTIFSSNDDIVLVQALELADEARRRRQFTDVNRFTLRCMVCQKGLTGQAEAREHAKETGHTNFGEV
Procedure, shortened: as §1

Measured: log2 ratio of Biotin-Ahx-Ub-VS probe labelling

Chain of UniProt P51784 (P51784 whole entry): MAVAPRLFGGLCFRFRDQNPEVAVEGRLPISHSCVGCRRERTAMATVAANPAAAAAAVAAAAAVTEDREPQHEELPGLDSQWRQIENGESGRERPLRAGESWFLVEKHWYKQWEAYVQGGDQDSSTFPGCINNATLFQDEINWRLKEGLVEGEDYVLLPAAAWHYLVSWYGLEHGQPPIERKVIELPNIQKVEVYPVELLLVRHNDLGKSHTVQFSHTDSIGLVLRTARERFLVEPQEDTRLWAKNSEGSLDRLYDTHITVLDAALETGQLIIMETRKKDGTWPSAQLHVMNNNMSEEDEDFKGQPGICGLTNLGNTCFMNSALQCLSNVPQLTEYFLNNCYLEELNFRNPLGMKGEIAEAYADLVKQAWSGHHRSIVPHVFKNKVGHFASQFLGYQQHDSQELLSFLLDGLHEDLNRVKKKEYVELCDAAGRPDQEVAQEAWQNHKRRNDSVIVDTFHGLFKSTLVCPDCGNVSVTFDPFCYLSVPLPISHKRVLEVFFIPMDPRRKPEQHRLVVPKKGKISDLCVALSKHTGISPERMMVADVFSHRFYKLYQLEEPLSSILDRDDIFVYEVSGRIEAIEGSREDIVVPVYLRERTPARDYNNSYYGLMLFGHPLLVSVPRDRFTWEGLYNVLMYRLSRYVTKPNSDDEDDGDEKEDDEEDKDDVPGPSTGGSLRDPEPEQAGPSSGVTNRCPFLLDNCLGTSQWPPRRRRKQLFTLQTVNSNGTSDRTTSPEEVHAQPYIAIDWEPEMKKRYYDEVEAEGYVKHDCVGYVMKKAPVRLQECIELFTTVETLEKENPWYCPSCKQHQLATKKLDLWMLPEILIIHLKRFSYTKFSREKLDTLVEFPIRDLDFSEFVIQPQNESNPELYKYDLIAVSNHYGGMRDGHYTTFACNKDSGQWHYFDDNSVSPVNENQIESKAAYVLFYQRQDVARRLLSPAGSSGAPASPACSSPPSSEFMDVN
Chain of UniProt O00507 (O00507 whole entry, the tested form may be a part): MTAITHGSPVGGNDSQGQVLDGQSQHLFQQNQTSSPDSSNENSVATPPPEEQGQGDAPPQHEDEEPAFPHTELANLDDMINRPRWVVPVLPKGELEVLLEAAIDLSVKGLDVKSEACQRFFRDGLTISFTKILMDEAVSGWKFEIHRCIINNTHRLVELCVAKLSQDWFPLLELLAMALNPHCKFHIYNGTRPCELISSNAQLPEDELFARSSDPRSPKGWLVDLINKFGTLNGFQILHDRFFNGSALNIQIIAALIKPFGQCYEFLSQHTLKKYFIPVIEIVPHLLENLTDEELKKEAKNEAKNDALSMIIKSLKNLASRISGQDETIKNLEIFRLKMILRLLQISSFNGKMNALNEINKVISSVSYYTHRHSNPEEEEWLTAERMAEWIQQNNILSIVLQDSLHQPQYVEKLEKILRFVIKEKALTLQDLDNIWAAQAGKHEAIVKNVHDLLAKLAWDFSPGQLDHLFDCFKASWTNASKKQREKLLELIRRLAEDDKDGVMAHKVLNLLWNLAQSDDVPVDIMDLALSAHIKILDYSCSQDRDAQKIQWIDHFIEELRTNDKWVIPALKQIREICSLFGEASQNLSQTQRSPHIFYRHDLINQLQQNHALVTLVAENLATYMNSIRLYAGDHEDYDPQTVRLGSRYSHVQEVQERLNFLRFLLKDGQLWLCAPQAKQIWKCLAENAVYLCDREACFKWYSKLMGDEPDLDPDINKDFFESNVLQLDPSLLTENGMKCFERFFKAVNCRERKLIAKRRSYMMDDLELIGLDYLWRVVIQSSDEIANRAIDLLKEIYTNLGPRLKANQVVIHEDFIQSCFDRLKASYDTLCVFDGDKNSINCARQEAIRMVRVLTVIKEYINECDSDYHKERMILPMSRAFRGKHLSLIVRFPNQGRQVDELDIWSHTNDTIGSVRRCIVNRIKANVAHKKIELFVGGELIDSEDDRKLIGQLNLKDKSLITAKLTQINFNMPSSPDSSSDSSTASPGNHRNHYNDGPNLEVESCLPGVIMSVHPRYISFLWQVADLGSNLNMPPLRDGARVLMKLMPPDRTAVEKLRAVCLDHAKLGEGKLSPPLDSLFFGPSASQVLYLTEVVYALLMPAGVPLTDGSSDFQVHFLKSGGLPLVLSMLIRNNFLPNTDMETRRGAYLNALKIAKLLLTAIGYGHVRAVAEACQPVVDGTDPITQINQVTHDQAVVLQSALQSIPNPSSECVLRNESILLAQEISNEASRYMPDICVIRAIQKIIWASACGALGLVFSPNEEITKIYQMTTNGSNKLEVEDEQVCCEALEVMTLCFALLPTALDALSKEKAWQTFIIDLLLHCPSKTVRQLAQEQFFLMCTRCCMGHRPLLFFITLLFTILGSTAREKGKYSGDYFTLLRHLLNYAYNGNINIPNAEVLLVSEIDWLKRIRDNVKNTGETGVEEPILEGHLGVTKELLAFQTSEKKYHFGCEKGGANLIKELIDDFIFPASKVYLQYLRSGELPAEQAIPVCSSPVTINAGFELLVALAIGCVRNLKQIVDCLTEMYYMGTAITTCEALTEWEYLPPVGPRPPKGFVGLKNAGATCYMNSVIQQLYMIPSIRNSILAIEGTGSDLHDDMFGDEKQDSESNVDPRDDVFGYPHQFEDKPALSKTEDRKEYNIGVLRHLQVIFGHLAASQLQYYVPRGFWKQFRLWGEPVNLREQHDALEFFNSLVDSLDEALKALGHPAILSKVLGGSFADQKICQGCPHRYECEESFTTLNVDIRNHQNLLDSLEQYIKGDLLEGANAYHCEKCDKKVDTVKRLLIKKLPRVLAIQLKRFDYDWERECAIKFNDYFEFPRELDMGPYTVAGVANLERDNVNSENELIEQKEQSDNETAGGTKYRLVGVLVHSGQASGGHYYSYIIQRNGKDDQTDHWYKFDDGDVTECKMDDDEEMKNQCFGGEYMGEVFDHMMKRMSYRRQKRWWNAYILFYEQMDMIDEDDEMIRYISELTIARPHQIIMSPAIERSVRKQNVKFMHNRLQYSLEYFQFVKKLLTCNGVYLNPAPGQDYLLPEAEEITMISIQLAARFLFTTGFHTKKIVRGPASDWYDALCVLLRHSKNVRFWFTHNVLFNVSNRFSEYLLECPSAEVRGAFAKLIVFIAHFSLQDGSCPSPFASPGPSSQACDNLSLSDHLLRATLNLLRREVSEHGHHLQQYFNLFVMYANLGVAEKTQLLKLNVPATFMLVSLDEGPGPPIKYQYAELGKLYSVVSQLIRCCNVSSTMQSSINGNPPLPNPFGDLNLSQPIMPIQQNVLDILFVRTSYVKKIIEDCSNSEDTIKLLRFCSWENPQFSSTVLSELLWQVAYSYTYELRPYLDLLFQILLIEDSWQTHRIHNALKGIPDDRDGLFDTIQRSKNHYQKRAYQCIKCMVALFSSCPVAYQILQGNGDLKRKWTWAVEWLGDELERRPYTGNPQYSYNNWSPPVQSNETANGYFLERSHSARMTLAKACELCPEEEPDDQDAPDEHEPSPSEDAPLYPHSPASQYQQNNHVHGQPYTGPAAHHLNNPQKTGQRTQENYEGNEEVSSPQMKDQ

O=C(CCl)Nc1nc(-c2cccs2)cs1
active: UniProt Q9UGI0 -2.34
inactive: UniProt O00507 -0.168 | UniProt P51784 0.104 | UniProt Q5T2D3 -0.239 | UniProt Q8TE49 -0.68 | UniProt Q9P2H5 -0.138 | YOD1 0.237

Cc1c(C#N)c(NC(=O)CCl)n(Cc2ccco2)c1C
inactive: UniProt O00507 -0.255 | UniProt P51784 -0.349 | UniProt Q5T2D3 -0.169 | UniProt Q9P2H5 -0.304 | UniProt Q9UGI0 -0.313 | YOD1 -0.0342
active: UniProt Q8TE49 -2.48

Cl.O=C(CCl)N1CCn2ncc(O)c2C1
active: UniProt Q8TE49 -2.17 | UniProt Q9UGI0 -1.92
inactive: UniProt O00507 -0.112 | UniProt P51784 -0.0869 | UniProt Q5T2D3 -0.448 | UniProt Q9P2H5 -0.541 | YOD1 -0.272

O=C(CCl)N1CCOC2(CCC2)C1
inactive: UniProt O00507 0.31 | UniProt P51784 0.244 | UniProt Q5T2D3 0.00991 | UniProt Q8TE49 -0.696 | UniProt Q9P2H5 0.0475 | UniProt Q9UGI0 -0.71 | YOD1 0.154

Cc1ccc2nnc(CNC(=O)CCl)n2c1
inactive: UniProt O00507 0.487 | UniProt P51784 -0.0917 | UniProt Q5T2D3 -0.119 | UniProt Q8TE49 -0.36 | UniProt Q9P2H5 -0.342 | UniProt Q9UGI0 0.244 | YOD1 0.241

O=C(CCl)NCc1cccc(F)c1
inactive: UniProt O00507 0.176 | UniProt P51784 -0.104 | UniProt Q5T2D3 -0.0819 | UniProt Q8TE49 -0.349 | UniProt Q9P2H5 0.0328 | UniProt Q9UGI0 -0.684 | YOD1 -0.0324
